Source: PubChem (several laboratories)
PfHsp90 set2 – reduces growth (ATP signal) of yeast expressing P. falciparum Hsp90. 0.32% of 310,000 active. inhibition, % at 9.4 µM. S. cerevisiae expressing PfHsp90, BacTiter-Glo ATP, 48 h; yeast lacking PDR1 and PDR3 efflux regulators;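 active = every replicate shows inhibition above about 80%, whatever the replicate mean, limit read from the data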;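 note: 0% = DMSO neutral controls and 100% = 20 µM radicicol positive controls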
tim10-1 inh – tim10-1 yeast growth inhibition. S. cerevisiae tim10-1 ts strain growth, BacTiter-Glo, 24 h. inhibition, % at 20 µM. 2.2% of 330,000 active. AID 463190;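 active = inhibition of at least 40%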;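 note: mutant grown at 25 °C; 0% = DMSO wells with yeast and 100% = wells holding no yeast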
V-ATPase pHluor – regulators of yeast V-ATPase proton transport; S. cerevisiae, pHLuorin cytosolic pH fluorescence; response, % at 10 µM; 0.37% of 350,000 active; AID 504577; in the data active = response mostly above about 7.3%, no sharp cut-off; inactive = mostly below about 5.4%; note: actives read high
tim23-1 inh – growth inhibitors of tim23-1 mutant yeast | S. cerevisiae tim23-1 growth, BacTiter-Glo luminescence, 24 h | inhibition, % at 20 µM | 1.3% of 330,000 active;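 active = growth inhibition of the mutant yeast at or above 50%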;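 note: temperature-sensitive mutant grown at 25 °C; plate controls were DMSO-treated mutant yeast for no effect and medium wells lacking yeast for full effect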
TIM10 inh – inhibits growth of TIM10 yeast strain; S. cerevisiae TIM10 strain growth, BacTiter-Glo luminescence, 24 h; inhibition, % at 10 µM; 1.4% of 330,000 active;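 active = inhibition of 40% or more at the single tested concentration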;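 note: wild-type TIM10 isogenic control strain grown at permissive 25 °C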
tim10-1 confirm – confirmation of tim10-1 mutant yeast growth inhibitors; S. cerevisiae tim10-1 ts strain growth, BacTiter-Glo, 24 h; 56% of 7,400 active; inhibition, % at 20 µM; shares compounds with tim10-1 inh;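 active = inhibition of yeast growth at or above a set limit in either of two repeat tests at 20 µM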;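 note: tim10-1 mutant grown at permissive 25 °C to find synthetic lethal compounds; 0% = DMSO yeast wells and 100% = medium wells without yeast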
* = called active by the depositor; . = no result given. Hits are enriched below; roughly 3.7% of the tested compounds scored in any of these assays.

SMILES	PfHsp90 set2	tim10-1 inh	V-ATPase pHluor	tim23-1 inh	TIM10 inh	tim10-1 confirm
COc1cc([C@H]2Oc3c(OC)cc(CCCO[C@@H]4O[C@H](CO)[C@@H](O)[C@H](O)[C@H]4O)cc3[C@@H]2CO)ccc1O	-9.6	3.3	0.3	2.0	-3.2	.
CN1CC(c2ccc(C#N)cc2)C2(COc3ccccc3C2=O)C12C(=O)Nc1ccccc12 (stereo unspecified)	1.9	40.2*	1.4	47.7	38.5	40.0*
COc1cccc(C2C3=C(CC(C)(C)CC3=O)Nc3cc4c(cc32)OCO4)c1 (stereo unspecified)	23.7	44.2*	0.1	27.9	-13.9	11.3
CC1CC(C)CN(CCCNC(=O)c2nn(C)c3c2CS(=O)(=O)c2ccccc2-3)C1 (stereo unspecified)	18.6	11.3	-2.6	5.7	4.7	.
Cc1c(Cc2ccccc2)c(=O)oc2cc(OC(=O)c3ccccc3)ccc12	5.3	16.3	-7.7	-3.3	18.4	.
C=C(C)COc1ccc(-c2[nH]ncc2Oc2ccccc2OC)c(O)c1	8.7	55.4*	-0.3	42.5	27.7	39.4*
O=C(COC(=O)/C=C/c1ccc(OC(F)F)cc1)Nc1cccc(S(=O)(=O)N2CCOCC2)c1	.	2.1	-0.8	1.5	1.1	.
CN1C(=O)[C@@H]2[C@@H]3C[C@@H]([C@H]4ON=C(c5ccc(Cl)cc5)[C@@H]34)[C@@H]2C1=O	-3.6	0.8	7.0	16.1	10.0	.
Cc1cc2nc(Sc3c([N+](=O)[O-])nc(C)n3Cc3ccccc3)[nH]c2cc1C	0.5	43.3*	-3.9	37.4	25.3	38.9*
Oc1c(N=NC(=S)Nc2ccccc2F)c2ccccc2n1Cc1ccccc1Cl	-11.4	22.5	-2.4	31.3	27.0	.
O=C(CN1C(=O)/C(=C/c2ccco2)SC1=S)NC1CCS(=O)(=O)C1 (stereo unspecified)	8.5	3.2	1.7	12.8	11.2	.
CCOc1cccc(CN2CCC(n3nccc3NC(=O)C3CC3)CC2)c1O	-11.6	-27.1	2.7	-17.9	-6.2	.
COc1ccc(N(CC2CO2)S(=O)(=O)c2ccccc2)cc1 (stereo unspecified)	13.3	-9.9	-1.4	-22.5	0.4	.
O=C(C1CCN(S(=O)(=O)c2cccc3cccnc23)CC1)N1CC=C(c2ccccc2)CC1	.	43.3*	.	29.4	27.9	17.1
COc1ccc2nc3sc(C(=O)N4CCN(C)CC4)cc3cc2c1	0.5	-20.1	-1.6	4.8	11.0	.
CCCCc1ccc(/C=C2\C(=O)ON=C2c2ccccc2)s1	-12.2	40.0*	1.9	21.3	17.9	29.3
CCOC(=O)N1CCC(n2c(=S)[nH]c3cc(OCC)c(OCC)cc3c2=O)CC1	.	9.9	0.1	-3.7	12.7	.
CC(C)N=C1NN=C(c2cccs2)CS1	-20.4	-11.4	-1.2	15.8	11.3	.
COc1ccc(Cl)cc1NC(=O)CN(C)C(=O)C12CC3CC(CC(Cl)(C3)C1)C2	1.4	43.0*	0.3	49.6	26.5	34.2*
COc1cc(-c2nc(C(=O)NCC3CCCO3)cc3c2[nH]c2ccccc23)cc(OC)c1OC (stereo unspecified)	.	42.3*	2.6	36.2	17.5	19.2
CC(=O)CSc1nnc(-c2ccc(S(=O)(=O)N3CCC(C)CC3)cc2)o1	6.3	41.6*	7.5	29.0	28.7	24.4
COc1ccccc1-c1nc(C(=O)NCC2CCCO2)cc2c1[nH]c1ccccc12 (stereo unspecified)	13.3	42.9*	0.5	47.3	21.9	31.9
O=C(CC(C(=O)N1CCc2ccccc21)n1ccnc1)N1CCc2ccccc2C1 (stereo unspecified)	.	40.0*	-2.3	20.1	17.4	35.2*
CCc1ccc(C(=O)Cc2cc3cccc(OC)c3oc2=O)cc1	-0.4	-1.8	-0.1	-5.2	9.2	.
CCc1cc2ccc(C)cc2nc1SCC(=O)N1CCN(C(=O)c2ccco2)CC1	-10.9	42.0*	2.8	38.3	4.8	12.7
SMILES	PfHsp90 set2	tim10-1 inh	V-ATPase pHluor	tim23-1 inh	TIM10 inh	tim10-1 confirm
C=CCN(c1nc(C)cc(OC)n1)S(=O)(=O)c1ccccc1	4.0	33.2	-1.0	35.7	5.3	.
Cc1ccc2[nH]c3c(c2c1)CN(C(=O)CN1c2ccc(F)cc2CCC1C)CC3 (stereo unspecified)	-32.5	42.7*	-2.0	41.0	29.0	37.6*
COc1ccc(-c2cc3nc(-c4ccccc4)cc(N4CCC(O)CC4)n3n2)cc1	31.0	40.5*	-4.6	49.4	32.9	23.6
COCCCNC(=O)c1c(N)n(/N=C/c2ccccn2)c2nc3ccccc3nc12	-7.2	42.0*	-2.7	8.4	29.5	26.8
COc1ccc(-c2cc(C(F)F)n3ncc(C(=O)N4CCc5ccccc5C4)c3n2)cc1	6.1	41.2*	1.3	33.4	14.0	9.4
CCOc1ccc(NC(=O)C(C)Oc2ccccc2C(=O)Nc2cccc(Cl)c2Cl)cc1 (stereo unspecified)	-6.3	41.0*	-1.2	10.1	18.6	10.2
O=C(Nc1ccc(Cl)cn1)C1CCN(c2ncnc3c2nc2n3CCCCC2)CC1	-7.8	49.7*	-1.9	26.2	23.6	19.4
CN(C)C=Nc1ncc2c3ccccc3n(Cc3ccccc3)c2c1C#N	-12.0	11.5	-4.7	3.2	5.5	.
Clc1cccc(Cl)c1/C=C/c1ccn[nH]1	-14.5	54.7*	-0.4	39.0	17.9	39.6*
O=C(CCNC(=O)N1CC(=O)Nc2ccccc21)NCc1cccc(C(F)(F)F)c1	.	.	3.4	.	.	.
CCCCn1c(=N)c(S(=O)(=O)c2ccc(Br)cc2)cc2c(=O)n3cccc(C)c3nc21	14.9	44.2*	6.2	27.4	3.0	-14.3
CC1CCC2C(=O)N(c3cc(Cl)ccc3OC(=O)c3ccco3)C(=O)C2C1 (stereo unspecified)	-5.5	40.7*	-0.9	41.5	15.0	34.0*
COc1ccc(S(=O)(=O)N2CCN(c3ccccc3OC)CC2)cc1	8.2	43.4*	-2.6	39.6	9.1	34.5*
CCCCN(C)C1=CC2=CC(=C(C#N)C#N)CCC2CC1 (stereo unspecified)	13.9	8.8	291.4*	-40.8	-62.8	.
COc1ccccc1CCC(=O)N(C)CC(=O)Nc1ccc(Cl)c(C(F)(F)F)c1	-1.3	28.6	-0.6	25.9	-1.5	.
Clc1ccc(-c2csc(Nc3cccnc3)n2)cc1	5.2	7.5	-0.7	3.6	21.3	.
C=CC[n+]1c(/C=C/c2ccc(OC(C)=O)c(OC)c2)ccc2ccccc21	18.7	56.9*	-1.9	33.7	20.8	38.2*
Cc1ccc(S(=O)(=O)N(C(=O)c2ccncc2)c2ccc(OC(=O)c3ccncc3)c3ccccc23)c(C)c1	2.6	48.0*	-4.3	45.7	19.4	32.4*
O=C(Nc1cccc(S(=O)(=O)N2CCCCCC2)c1)c1ccc(Cl)nc1	.	-12.9	-1.6	10.4	-36.9	.
COc1cccc(-c2nn(C)c3sc(C(=O)NCc4ccccn4)cc23)c1	-22.8	45.2*	-5.0	29.9	13.3	17.6
CCOC(=O)C1=CCN(Cc2ccccc2)CC1	2.4	-21.9	4.8	-2.6	-5.9	.
COc1ccc(CC(=O)Nc2nc(-c3ccccc3)c(C(C)=O)s2)cc1OC	-11.2	47.8*	-2.5	18.2	12.2	26.9
CC(C)N1CCC(NC(=O)Nc2ccc3c(c2)OCO3)CC1	0.3	-2.8	-0.1	10.0	-12.4	.
C[C@H](CO)N1C[C@H](C)[C@H](CN(C)S(=O)(=O)c2ccc(Cl)cc2)OCc2cnnn2CCCC1=O	.	.	-0.9	.	.	.
C[C@H](CO)N1C[C@H](C)[C@@H](CN(C)S(=O)(=O)c2cn(C)cn2)Oc2c(NS(=O)(=O)c3ccc(F)cc3)cccc2C1=O	-10.9	-6.3	-2.2	-9.5	3.0	.
